In PubChem BioAssay (NCATS):
Records with an inconclusive call do not appear. The source made the active and inactive calls. Calls follow the shape of the dose curve; as a rule, active = well fitted curve in the direction sought with a large enough effect; inconclusive = small, poorly fitted or top-dose-only effect, or another doubt; inactive = no such curve, though single readings can be large; an effect the other way counts as inactive or inconclusive. Starred links: 1 amine or outer side, 2 acyl side, 3 side chain; linkers in the order of their positions; H or OH if unused. Positions of bridges follow the written chain, without caps; N, C: chain ends. Non-standard residues stand in square brackets, D forms with d. Residues, ends and D or L forms follow the SMILES beside them. ξ: configuration not given here. *: point of attachment. X3 = C[C@@H](Oc1ccc([C@H](N[*:1])C(=O)[*:2])cc1)[C@]1(/C=C\C(=O)[*:3])CO1; d(aIle) = CC[C@H](C)[C@@H](N)C(=O)O; X2 = CC(C)[C@@H](O)C(C)C(=O)*; ξNMeF = CNC(Cc1ccccc1)C(=O)O; ξT = CC(O)C(N)C(=O)O; ξS = NC(CO)C(=O)O

Key:
[1] = OV-SAHO Cancer Cell Toxicity qHTS against the NCATS CANVASS Library (AID 1347348); also: nearly all actives have a fitted effect of over 55% in size
In short: (§1)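 Cells were seeded at 1000 per well, allowed 4 h at 37 degrees C/5% CO2, then pin-treated with an 11-point compound series. After 72 h, viability was read as CellTiter-Glo luminescence following 15min at room temperature.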

[2] = SW1088 Cancer Cell Toxicity qHTS against the NCATS CANVASS Library (AID 1347350); also: nearly all actives have a fitted effect of over 75% in size
In short: as §1

[3] = COV-362 Cancer Cell Toxicity qHTS against the NCATS CANVASS Library (AID 1347352)
In short: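 Toxicity was measured as CellTiter-Glo luminescence after 72 h exposure to an 11-point compound series. Compound was added to 1000 cells/well 4 h after seeding.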

[4] = SDT Cancer Cell Toxicity qHTS against the NCATS CANVASS Library (AID 1347365); also: nearly all actives have a fitted effect of over 60% in size
In short: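 Cytotoxicity taken from CellTiterGlo ATP luminescence after 72 hr at 37C, 5% CO2. Canine glioma line SDT, 500 cells/well, treated at 11 concentrations; bortezomib dose series as control.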

[5] = MCF7 Cancer Cell Toxicity qHTS against the NCATS CANVASS Library (AID 1347369)
In short: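 MCF7 cells (500/well) were exposed 72 h at 37 °C to compounds in an 11-point series. Viability was read as ATP content by CellTiterGlo luminescence.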

[6] = qHTS for ATAD5 Antagonist screened against the NCATS CANVASS Library (AID 1347370); also: nearly all actives have a fitted effect of over 65% in size
In short: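 Compounds (11-point) co-dosed with 10 µM 5-FUrd for 16 h at 37 °C onto HEK293T-ATAD5 luciferase reporter cells. Viability measured by CellTiter-Fluor fluorescence, then ATAD5 reporter signal by luminescence.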

[7] = Vero-766 cells viability qHTS against the NCATS CANVASS Library: Counterscreen for Zika virus inhibition assay (AID 1347394); also: nearly all actives have a fitted effect of over 60% in size
In short: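 Vero 766 cells (1000/well), without Zika virus, were exposed to compounds for 72 h at 37C. Viability was measured by CellTiter Glo luminescence. Media-only wells served as 100% inhibition.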

[8] = HPAF-II Cancer Cell Toxicity qHTS against the NCATS CANVASS Library (AID 1347346); also: nearly all actives have a fitted effect of over 55% in size
In short: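 Cytotoxicity read-out was CellTiter-Glo luminescence after 72 h at 37 degrees C exposure of HPAF-II cells (1000/well) to compounds in an 11-point titration.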

[9] = A2780 Cisplatin Sensitive Ovarian Cancer Cell Toxicity qHTS against the NCATS CANVASS Library (AID 1347353); also: nearly all actives have a fitted effect of over 60% in size
In short: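 Cisplatin-sensitive A2780 ovarian cells (750/well) received compound in 11 concentrations, and were incubated 72 h at 37 °C. ATP content was measured by ATPLite luminescence; bortezomib served as control.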

[10] = qHTS for activators of Nrf2/ARE signaling pathway screened against the NCATS CANVASS Library (AID 1347391); also: nearly all actives have a fitted effect of over 60% in size
In short: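 Eleven-point qHTS, 16 h treatment of HepG2 cells carrying an ARE-driven beta-lactamase reporter; CCF4 ratio read (405 nm excitation, 460 and 530 nm emission), with CellTiter-Glo ATP luminescence for viability.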

[11] = qHTS for inhibitors of ER calcium dysfunction: SERCaMP assay screened against the NCATS CANVASS Library (AID 1347393); also: nearly all actives have a fitted effect of over 40% in size
In short: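 Thapsigargin-induced ER calcium depletion drives GLuc-SERCaMP secretion from SH-SY5Y cells; compounds given 16 h beforehand were scored by lowered coelenterazine luminescence after 4 h challenge.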

Measured: Potency
Potency is read from the fitted curve at half-maximal effect.

CO[C@@]12c3c(C)cc(O)c4c(=O)occ(c34)C(=O)[C@@H]1[C@]13COC(=O)c4c(O)cc(C)c(c41)C(=O)[C@H]2[C@@H]3OC(C)=O
active: [2] 18.8 µM
inactive: [1] | [3] | [4] | [5] | [6] | [7]

C=C[C@]12C=CCN3CC[C@@]4(c5ccccc5NC(=O)[C@@H]4C1)[C@@H]32
active: [10] 20.9 µM
not listed: [11]
inactive: all other assays above

C[C@]12CCC3[C@@H](CC[C@@H]4C[C@@H](O)CC[C@]34CO)[C@@]1(O)CC[C@@H]2C1=CC(=O)OC1 (stereo partly specified)
inactive: [10] | [11]
active: [8] 2.98 µM | [1] 2.36 µM | [3] 1.88 µM | [9] 2.96 µM | [4] 1.48 µM | [5] 1.17 µM | [6] 4.17 µM | [7] 11.7 µM

O[C@H]1C=C[C@@]23CCN(Cc4cc5c(cc42)OCO5)[C@@H]3C1
inactive: all assays above

C/C=C1/CN2CC[C@@]34c5ccccc5N(C)[C@@H]3[C@@H]2C[C@@H]1[C@H]4C(=O)OC
inactive: [8] | [1] | [3] | [9] | [10] | [7]
active: [11] 0.86 µM

C/C(=C\[C@H](C)C(=O)C[C@H](O)CC1CC(=O)NC(=O)C1)[C@@H]1OC(=O)/C=C/CC/C=C/C=C/[C@@H]1C
inactive: [10] | [11]
active: [8] 0.0943 µM | [1] 0.118 µM | [9] 0.0332 µM | [4] 0.0662 µM | [6] 0.105 µM | [7] 6.6 µM

C[C@]12CC(O)C3[C@@H](CCC4C[C@@H](O)CC[C@@]43CO)[C@@]1(O)CC[C@@H]2C1=CC(=O)OC1 (stereo partly specified)
active: [9] 16.6 µM | [4] 10.5 µM
inactive: [2] | [6] | [10] | [11]

CO[C@H]([C@@H](C)[C@H]1O[C@]1(C)C[C@H](C)/C=C/C=C(\C)[C@H]1O[C@@H](CC(=O)O)CC[C@@H]1C)[C@@H](C)O
inactive: [2] | [6] | [11]
active: [8] 0.0266 µM | [9] 0.0053 µM | [4] 0.0148 µM | [5] 0.0052 µM | [10] 0.0066 µM

CCCC[C@@H](C)/C=C1/CN2CCC[C@H]2[C@@](C)(O)[C@@H]1O
not listed: [8] | [10] | [11]
inactive: all other assays above

CO[C@@H](/C=C/CC/C=C/C(=O)O)[C@@H](O)[C@H](C)/C=C(\C)[C@H](O)[C@H](C)C(=O)CCCC1CC(=O)NC(=O)C1
inactive: all assays above

C=C(C)[C@H]1C(=O)c2c3c(cc4c5c(n1c24)[C@@]1(C)[C@@H](CC[C@H]2[C@](C)(/C=C/C=C(\C)C(=O)O)[C@@H](O)CC[C@@]21C)C5)C1=CC(C)(C)OC(C)(C)[C@H]1[C@@H]3O
inactive: [10] | [11]
active: [8] 5.95 µM | [1] 11.8 µM | [2] 5.95 µM | [3] 21.1 µM | [9] 3.72 µM | [6] 16.6 µM | [7] 7.41 µM

CC[C@H]1CN2CCc3c([nH]c4cccc(OC)c34)[C@@H]2C[C@@H]1/C(=C\OC)C(=O)OC
inactive: [8] | [3] | [5] | [6] | [7]
active: [11] 13.6 µM

CO[C@H]1[C@H](O[C@H]2CC[C@]3(C=O)[C@H]4CC[C@]5(C)[C@@H](C6=CC(=O)OC6)CC[C@]5(O)[C@@H]4CC[C@]3(O)C2)O[C@H](C)[C@H](O)[C@@H]1OC
active: [8] 0.335 µM | [3] 0.236 µM | [9] 0.209 µM | [4] 0.148 µM | [6] 0.132 µM | [7] 0.741 µM
inactive: [10] | [11]

CCCC[C@@H]1CC[C@H]2CCCC(CCCO)N12 (stereo partly specified)
not listed: [11]
inactive: all other assays above

C=C[C@H]1CN2CCc3c([nH]c4cccc(OC)c34)[C@@H]2C[C@@H]1/C(=C\OC)C(=O)OC
active: [9] 20.9 µM | [4] 16.6 µM | [11] 17.2 µM
inactive: [8] | [5] | [6] | [7]

CC[C@@H]1CN2CCC3(Nc4cccc(OC)c4C3=O)[C@@H]2C[C@@H]1/C(=C\OC)C(=O)OC (stereo partly specified)
active: [11] 12.2 µM
not listed: [1]
inactive: all other assays above

COC1C(O)C(C)OC(OC2C(Oc3cccc4c(O)c5c(=O)oc6ccc(C)c7c(=O)oc(c34)c5c67)OC(C)C(O)C2O)C1O (stereo unspecified)
active: [9] 3.32 µM | [4] 11.8 µM
inactive: [2] | [10] | [11]

CO[C@H]1C[C@H](O[C@H]2[C@@H](O)C[C@H](O[C@H]3CC[C@]4(C=O)[C@H]5CC[C@]6(C)C(C7=CC(=O)OC7)CC[C@]6(O)[C@@H]5CC[C@]4(O)C3)O[C@@H]2C)O[C@H](C)[C@H]1O[C@H]1C[C@@H](OC)[C@@H](O[C@@H]2O[C@H](CO)[C@@H](O)[C@H](O)[C@H]2O)[C@@H](C)O1 (stereo partly specified)
active: [8] 0.376 µM | [3] 0.374 µM | [9] 0.0833 µM | [4] 0.148 µM | [5] 0.166 µM | [6] 0.66 µM
inactive: [1] | [10] | [11]

CC[C@]12C=CCN3CC[C@]4(C(=C(C(=O)OC)C1)Nc1ccccc14)[C@@H]32
not listed: [4] | [6] | [11]
inactive: all other assays above

C/C=C1/CN2C3CC1C1=CCC(=O)N4c5ccccc5[C@@]3(C[C@@H]2C2=C[C@H]3C5CC6N(CC[C@@]67c6ccccc6N(C2=O)[C@@H]37)C/C5=C/C)[C@H]14 (stereo partly specified)
active: [8] 18.8 µM | [2] 14.9 µM | [9] 13.2 µM | [4] 20.9 µM | [6] 14.8 µM | [10] 7.41 µM

CC[C@H](C)[C@H]1NC(=O)[C@@H](NC(=O)C(C)[C@H](O)C(C)C)[C@@H](C)OC(=O)C2COC(=O)CNC(=O)/C=C\[C@]3(CO3)[C@@H](C)Oc3ccc(cc3)[C@H](NC1=O)C(=O)N(C)C(Cc1ccccc1)C(=O)NC(C(C)O)C(=O)N2 (stereo partly specified) (X2-T[d(aIle)][X3][ξNMeF][ξT][ξS]; ester 1-C; linker 3-6 via G)
not listed: [4]
inactive: all other assays above

CCCCC1CC[C@H]2CCCC(CCC)N12 (stereo partly specified)
not listed: [9]
inactive: all other assays above

CC[C@@H]1CN2CCc3c([nH]c4cccc(OC)c34)[C@@H]2C[C@@H]1/C(=C\OC)C(=O)OC
active: [1] 14.9 µM | [4] 16.6 µM | [11] 8.6 µM
inactive: [10]

C1=C2CCCN[C@H]2C2CC1[C@H]1CCCCN1C2 (stereo partly specified)
not listed: [4]
inactive: all other assays above

C/C=C/[C@@H]1[C@H]2C[C@@H](C)CC[C@@H]2C(C)=C[C@H]1C(=O)c1c(O)c(-c2ccc(O)cc2)c[nH]c1=O
active: [8] 13.3 µM | [1] 23.6 µM | [2] 6.68 µM | [11] 19.3 µM | [7] 18.6 µM
inactive: [5]

CC(C)CC1C(=O)O[C@H](C(C)C)C(=O)N(C)C(CC(C)C)C(=O)O[C@@H](C(C)C)C(=O)N(C)C(CC(C)C)C(=O)O[C@H](C(C)C)C(=O)N(C)C(CC(C)C)C(=O)O[C@@H](C(C)C)C(=O)N1C (stereo partly specified)
active: [8] 5.95 µM | [1] 5.94 µM | [2] 5.95 µM | [9] 5.26 µM | [7] 11.7 µM
inactive: [5] | [10]
